Experimental findings from PubChem BioAssay AID2490 (National Center for Advancing Translational Sciences (NCATS), 2010) are described below.

Activity calls are given as the source filed them. Calls follow the shape of the full dose curve.

Chain of Thyroid hormone receptor beta (Homo sapiens) (P10828 whole entry, looked up, the tested form may be a part): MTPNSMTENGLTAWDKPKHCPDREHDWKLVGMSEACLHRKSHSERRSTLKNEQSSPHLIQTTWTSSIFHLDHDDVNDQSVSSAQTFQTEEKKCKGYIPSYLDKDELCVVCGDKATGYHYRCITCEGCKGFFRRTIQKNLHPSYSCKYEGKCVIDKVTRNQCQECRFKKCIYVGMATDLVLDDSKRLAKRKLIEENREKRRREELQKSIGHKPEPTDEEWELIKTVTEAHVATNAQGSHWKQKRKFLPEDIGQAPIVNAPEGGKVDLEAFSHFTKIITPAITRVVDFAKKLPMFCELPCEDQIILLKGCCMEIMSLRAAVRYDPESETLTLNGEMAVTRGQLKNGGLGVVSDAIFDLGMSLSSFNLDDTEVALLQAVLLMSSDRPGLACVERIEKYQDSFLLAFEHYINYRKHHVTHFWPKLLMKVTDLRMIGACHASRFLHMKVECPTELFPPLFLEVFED

The experiment concerns the target Thyroid hormone receptor beta (Homo sapiens) (UniProt P10828). Briefly: Secondary Confirmation Assay for Inhibitors of the Interaction of Thyroid Hormone Receptor and Steroid Receptor Coregulator 2, Texas Red Fluoroprobe. The note with it: TRb LBD / Texas Red SRC2 peptide fluorescence polarization. An excerpt: NIH Molecular Libraries Probe Production Network [MLPCN] NIH Chemical Genomics Center [NCGC] MLPCN Grant: DK058080 Assay Provider: R. Kip Guy, St. Jude Children's Research Hospital NCGC Assay Overview: Thyroid receptor (TR) regulates many homeostatic processes including basal metabolism, cardiovascular function, body weight, and lipid trafficking. TR modulators are potential therapeutics for obesity and hyperlipidemias but current thyroid analogs have undesirable side effects, particularly cardiac stimulation. To identify inhibitors that specifically prevent the interaction of TR with the steroid receptor coregulator 2 (SRC2), a fluorescence polarization assay was screened (Arnold et al., 2006). This assay detects the interaction of the ligand-binding domain of human TRb with a Texas Red labeled SRC2 peptide, corresponding to a 20 amino acid region of the nuclear receptor interaction domain. Small molecule inhibitors that block the interaction of TR and SRC2 are detected by a decrease in fluorescence polarization.
NCGC Assay Protocol Summary: Twenty uL/well 0.6 uM TRb and 20 nM Texas Red labeled SRC2-2 in protein buffer (20mM Tris hydrochloride, pH 7.4, 100mM NaCl, 10% glycerol, 1mM EDTA, 0.01% NP-40, 1mM DTT, 1uM T3 and 4% DMSO) was dispensed into black solid 384-well plates (Costar 3710) using a Biomek FX (Beckman Coulter) liquid handling system. Following transfer of 260 nL compound (ranging from 7 nM to 130 uM), the plates were incubated 3 hr at ambient temperature. The plates were read by an Envision (Perkin Elmer) to detect fluorescence polarization of SRC2 Texas Red (555 nm excitation and 632 nm emission). Arnold, L. A.; Estebanez-Perpina, E.; Togashi, M.; Shelat, A.; Ocasio, C. A.; McReynolds, A. C.; Nguyen, P.; Baxter, J. D.; Fletterick, R. J.; Webb, P.; Guy, R. K. A high-throughput screening method to identify small molecule inhibitors of thyroid hormone receptor coactivator binding. Sci STKE 2006, p 13.
In the case of `CS(=O)(=O)c1ccc(-c2nc(C(=O)NC3C4CC5CC(C4)CC3C5)cs2)cc1[N+](=O)[O-]` (stereo not given), the Potency is 10.1 µM (active).

As for `CCN(CC)C(=O)COC(=O)c1ccc(S(C)(=O)=O)c([N+](=O)[O-])c1`, the Potency was 41.3 µM (active).

With `Cc1nc(-c2ccc(S(C)(=O)=O)c([N+](=O)[O-])c2)sc1C(=O)NC1C2CC3CC(C2)CC1C3` (stereo not given), the Potency is 4 µM (active).

As for `Cc1cc(C(=O)OCC(=O)NC(=O)C2CCCCC2)ccc1[N+](=O)[O-]`, the compound was called inactive.

Take `Cc1ccccc1NC(=O)COC(=O)c1ccc(S(C)(=O)=O)c([N+](=O)[O-])c1`: the compound was classed as inactive.

Consider `Cn1cccc1C(=O)NC(=O)COC(=O)c1ccc(S(C)(=O)=O)c([N+](=O)[O-])c1`, for which the Potency is 38.4 µM (active).

Regarding `C#CCNC(=O)COC(=O)c1ccc(S(C)(=O)=O)c([N+](=O)[O-])c1`, the compound was classed as inactive.

Take `CC(=O)N1CCN(C(=O)COC(=O)c2ccc([S+](C)(=O)[O-])c([N+](=O)[O-])c2)CC1`: the compound was called inactive.

On to `CC(=O)c1cccc(NC(=O)C(C)OC(=O)c2ccc(S(C)(=O)=O)c([N+](=O)[O-])c2)c1` (stereo not given), for which the Potency is 50.9 µM (active).

`CC1CCN(C(=O)C(C)OC(=O)c2ccc(S(C)(=O)=O)c([N+](=O)[O-])c2)CC1` (stereo not given): the Potency was 6.4 µM (active).

Turning to `CC(C)CN1CCN(C(=O)COC(=O)c2ccc(S(C)(=O)=O)c([N+](=O)[O-])c2)CC1`, the Potency is 42.4 µM (active).

Regarding `CS(=O)(=O)c1ccc(C(=O)OCC(=O)N2CCCc3ccccc32)cc1[N+](=O)[O-]`, the Potency was 2.3 µM (active).

For the compound `CS(=O)(=O)c1ccc(C(=O)OCC(=O)N2CCc3ccccc32)cc1[N+](=O)[O-]`, the Potency was 51.8 µM (active).

`CS(=O)(=O)c1ccc(-c2nnc(-c3ccccc3)s2)cc1[N+](=O)[O-]`: the compound was classed as inactive.

Take `CS(=O)(=O)c1ccc(C(=O)OCC(=O)N2CCN(C3CCCCC3)CC2)cc1[N+](=O)[O-]`: the Potency was 16.1 µM (active).

Consider `CS(=O)(=O)c1ccc(C(=O)OC(C(=O)NC2C3CC4CC(C3)CC2C4)c2ccccc2)cc1[N+](=O)[O-]` (stereo not given), for which the Potency was 3.9 µM (active).

Take `CS(=O)(=O)c1ccc(C(=O)OCC(=O)N2CCOCC2)cc1[N+](=O)[O-]`: the call was inactive.

Take `CS(=O)(=O)c1ccc(C(=O)OCC(=O)N2Cc3ccccc3C2)cc1[N+](=O)[O-]`: the Potency was 3 µM (active).

As for `CC1CCCCN1C(=O)COC(=O)c1ccc(S(C)(=O)=O)c([N+](=O)[O-])c1` (stereo not given), the Potency is 11.5 µM (active).

Take `CC(OC(=O)c1ccc(S(C)(=O)=O)c([N+](=O)[O-])c1)C(=O)NC1C2CC3CC(C2)CC1C3` (stereo not given): the Potency was 1.4 µM (active).

With `CC(=O)Nc1cccc(C(=O)OCC(=O)NC(=O)C2CCCCC2)c1`, the compound was called inactive.

As to `CS(=O)(=O)c1ccc(C(=O)OCC(=O)Nc2cc(C(F)(F)F)ccc2Cl)cc1[N+](=O)[O-]`, the compound was called inactive.

Take `CC(=O)c1cccc(NC(=O)COC(=O)c2ccc(S(C)(=O)=O)c([N+](=O)[O-])c2)c1`: the compound was called inactive.

Consider `CS(=O)(=O)c1ccc(C(=O)OCC(=O)N2CCCCC2)cc1[N+](=O)[O-]`, for which the Potency is 20.5 µM (active).

Take `CS(=O)(=O)c1ccc(C(=O)OCC(=O)NC2C3CC4CC(C3)CC2C4)cc1[N+](=O)[O-]` (stereo not given): the Potency was 1.6 µM (active).

On to `O=C(COC(=O)c1cccc([N+](=O)[O-])c1Cl)NC1C2CC3CC(C2)CC1C3` (stereo not given), for which the result was inactive.

On to `CS(=O)(=O)c1ccc(-c2nnc(-c3ccccc3)o2)cc1[N+](=O)[O-]`, for which the compound was classed as inactive.

Regarding `CS(=O)(=O)c1ccc(C(=O)OCC(=O)NC(=O)NC2CCCCC2)cc1[N+](=O)[O-]`, the Potency was 19.1 µM (active).

Turning to `CS(=O)(=O)c1ccc(C(=O)OCC(=O)NC(=O)C2CCCCC2)cc1[N+](=O)[O-]`, the Potency is 1.4 µM (active).

As for `CS(=O)(=O)c1ccc(C(=O)OCC(=O)N2CCC(c3ccccc3)CC2)cc1[N+](=O)[O-]`, the Potency was 6.2 µM (active).

As to `O=C(COC(=O)c1ccc(Cl)c([N+](=O)[O-])c1)NC1C2CC3CC(C2)CC1C3` (stereo not given), the compound was called inactive.

In the case of `CC1CCN(C(=O)COC(=O)c2ccc(S(C)(=O)=O)c([N+](=O)[O-])c2)CC1`, the Potency is 9.8 µM (active).

Turning to `C#CC1(NC(=O)COC(=O)c2ccc(S(C)(=O)=O)c([N+](=O)[O-])c2)CCCCC1`, the Potency was 9.2 µM (active).

As for `O=C(COC(=O)c1cc([N+](=O)[O-])ccc1Cl)NC1C2CC3CC(C2)CC1C3` (stereo not given), the result was inactive.

Take `CS(=O)(=O)c1ccc(C(=O)OCC(=O)N2CCC(Cc3ccccc3)CC2)cc1[N+](=O)[O-]`: the Potency is 8.2 µM (active).

For `CCN1CCN(C(=O)COC(=O)c2ccc(S(C)(=O)=O)c([N+](=O)[O-])c2)C(C)C1` (stereo not given), the call was inactive.

As for `Cc1ccc(-c2csc(-c3ccc(S(C)(=O)=O)c([N+](=O)[O-])c3)n2)cc1`, the Potency is 36.8 µM (active).

Take `C[S+](=O)([O-])c1ccc(C(=O)OCC(=O)N2CCN([S+](C)(=O)[O-])CC2)cc1[N+](=O)[O-]`: the call was inactive.

For the compound `CS(=O)(=O)c1ccc(C(=O)OCC(=O)Nc2ccc(OC(F)(F)F)cc2)cc1[N+](=O)[O-]`, the outcome was inactive.

`CCC(OC(=O)c1ccc(S(C)(=O)=O)c([N+](=O)[O-])c1)C(=O)NC1C2CC3CC(C2)CC1C3` (stereo not given): the Potency is 1.1 µM (active).
